Experimental data from paper PMC7826789 (International Journal of Molecular Sciences, 2021).

Each compound was assayed on TIE1. Settings: Compound Concentration (nM):1000.
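Also: KINOMEscan scanMAX binding as percent activity remaining versus control; lower means stronger binding.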

First: CN1CCN(C(=O)c2ccc(NC(=O)Nc3ccc(N(C)c4ccnc(Nc5ccc(CS(C)(=O)=O)cc5)n4)cc3)cc2)CC1.Cl [GW830263A]
Second: Cl.O=C(Nc1ccc(Oc2ccc3[nH]c(NC(=O)c4ccccc4)nc3c2)cc1)Nc1cc(C(F)(F)F)ccc1F [GW709042A]
The “Percent Control” value of the first is higher: 8.3% for the first, 2.3% for the second.

`COc1cc2ncnc(Nc3ccc4c(cnn4Cc4ccccc4)c3)c2cc1OC.Cl` [GW282449A] and `CN(C)c1cc2c(Nc3ccc4c(cnn4Cc4ccccc4)c3)ncnc2cn1` [GW282974X] are the same in “Percent Control” value: 100% for the first, 100% for the second.

Compared with `CC1=C(C(=O)Nc2ccc3[nH]ncc3c2)C(c2ccc3ccccc3c2)CC(=O)N1` (stereo not drawn) [GSK270822A], `CC1=C(C(=O)Nc2ccc3[nH]ncc3c2)C(c2ccc(Cl)c(Cl)c2)CC(=O)N1` (stereo not drawn) [GSK299115A] is higher in “Percent Control” value: 80% for the first, 90% for the second.

`O=C(Nc1n[nH]c2nc(-c3ccc(O)cc3)c(Br)cc12)C1CC1` [SB-725317] and `CCc1ccc(Oc2nccc(-c3c(-c4ccc(F)cc4)ncn3C3CCNCC3)n2)cc1` [SB-242719] are the same in “Percent Control” value: 100% for the first, 100% for the second.

Going from `CCS(=O)(=O)c1ccc(OC)c(Nc2ncc(-c3cccc(F)c3)o2)c1` [GW621970X] to `CCS(=O)(=O)c1ccc(OC)c(Nc2ncc(-c3cccc(OC)c3)o2)c1` [GW580509X], the “Percent Control” value falls from 69% to 49%.

Compared with `COc1ccc2cc(-c3c(-c4ccncc4)nc(-c4ccc(S(C)(=O)=O)cc4C)n3C)ccc2c1` [SB-633825], `COc1cccc(-c2c[nH]c3c(N/N=C/c4ccncc4)ncnc23)c1` [GW814408X] is higher in “Percent Control” value: 3.8% for the first, 96% for the second.

`COc1ccccc1-c1cc(/C=C2\C(=O)Nc3ncc(Br)cc32)cc(Br)c1O` [GW442130X] and `O=C1Nc2ccc(C(=O)c3ccco3)cc2C1=Cc1cc(Cl)c(O)c(Cl)c1` [GW406108X] are the same in “Percent Control” value: 100% for the first, 100% for the second.

`COc1ccc2[nH]c3c4[nH]c5ccc(OC)cc5c4c4c(c3c2c1)C(=O)NC4=O` [GW296115X] and `COc1ccc(COc2ccc(Cc3cnc(N)nc3N)cc2OC)cc1` [GW632580X] are the same in “Percent Control” value: 100% for the first, 100% for the second.

Compared with `COc1cccc(-n2ncc3c(N/N=C/c4ccncc4)ncnc32)c1` [GW784752X], `COc1cc(C=NNc2ncnc3c2cnn3-c2ccccc2)ccc1O` [GW513184X] is lower in “Percent Control” value: 100% for the first, 74% for the second.

First: NS(=O)(=O)c1ccc(N/N=C2\C(=O)Nc3ccc(Cl)cc32)cc1 [GW280670X]
Second: NS(=O)(=O)c1ccc(N/N=C2\C(=O)Nc3ccc(-c4cnco4)cc32)cc1 [GW276655]
The “Percent Control” value of the first is higher: 100% for the first, 73% for the second.

Going from `COC(=O)Nc1nc2ccc(Oc3ccc(NC(=O)Nc4cc(C(F)(F)F)ccc4F)cc3)cc2s1.Cl` [GW693917A] to `Nc1ncnc2occ(-c3ccc(NC(=O)Nc4cc(C(F)(F)F)ccc4F)cc3)c12` [GW770249X], the “Percent Control” value falls from 3.1% to 2.6%.

`COc1ccc2c(-c3ccnc(Nc4cccc(OC(F)(F)F)c4)n3)cnn2n1` [GW810372X] and `Cl.c1ccc(Cc2nc3ccc(Nc4ncnc5ccccc45)cc3[nH]2)cc1` [GR269666A] are the same in “Percent Control” value: 100% for the first, 100% for the second.

`C/C(Nc1ccc(S(N)(=O)=O)cc1)=C1/C(=O)Nc2ccccc21` [GW335962X] and `CC(C)COC(=O)c1ccc2c(c1)/C(=C/Nc1ccc(S(N)(=O)=O)cc1)C(=O)N2` [GW416981X] are the same in “Percent Control” value: 100% for the first, 100% for the second.

Compared with `COc1cc(N2CCN(C(C)C)CC2)ccc1Nc1nc(Nc2ccc(F)cc2C(=O)NC[C@@H](O)CO)c2cc[nH]c2n1` [GSK1392956A], `COc1cc(C)c(N(C)C(=O)CN(C)C)cc1Nc1nc(Nc2cccc(F)c2C(N)=O)c2cc[nH]c2n1` [GSK2219385] is lower in “Percent Control” value: 100% for the first, 82% for the second.

Going from `NS(=O)(=O)c1ccc(Nc2ncc(-c3ccccc3)o2)cc1` [GW572399X] to `C[C@@H](Oc1cc(-n2cnc3ccc(OC4CCN(C)CC4)cc32)sc1C(N)=O)c1ccccc1Cl` [GSK579289A], the “Percent Control” value falls from 100% to 52%.

First: COc1cc2ncn(-c3cc(O[C@H](C)c4ccccc4Cl)c(C(N)=O)s3)c2cc1OC [GSK237701A]
Second: COc1cc(/C=N/Nc2ncnc3[nH]ncc23)ccc1O [GW578748X]
The “Percent Control” value of the first is lower: 13% for the first, 100% for the second.

With `Cc1cc(O)cc(C)c1/C=C/c1cncc(C(N)=O)c1` [GW435821X] the “Percent Control” value was 100%.
